Reference: PubChem BioAssay
Active and inactive are the calls of the source.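 Rule for the calls, unless noted: active = GFP response above 150% of the DMSO level; inconclusive = fewer than 70 events counted for a yeast strain; inactive = the rest.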

Key:
[1] = RPL19A-GFP modulators, yeast TOR pathway, confirmation, cell-based, S. cerevisiae, flow cytometry, cherry picks, mother/daughter gates (AID 2270;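 active = GFP response below 50% of the DMSO control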); conditions: S. cerevisiae RPL19A-GFP strain, 3 h, at 10 µM, stronger effect = lower value, 100 = same GFP as DMSO wells
[2] = LAP4-GFP expression modulators in yeast, confirmation, cell-based, cherry picks, flow cytometry, mother/daughter gates (AID 2271;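 active = GFP response above 150% of the DMSO control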;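 note: ratio of sample to DMSO plate mean so 100% equals DMSO level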); conditions: S. cerevisiae LAP4-GFP strain, 3 h, at 10 µM, stronger effect = higher value, 100 means same as DMSO control
[3] = modulators of MEP2-GFP levels in yeast, confirmation, S. cerevisiae, flow cytometry GFP, cherry picks (AID 2272;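 active = GFP response above 150% of the DMSO control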;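 note: ratio of well signal to plate DMSO mean so 100% equals DMSO level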); conditions: S. cerevisiae MEP2-GFP strain, 3 h, at 10 µM, stronger effect = higher value
[4] = AGP1-GFP expression modulators, hit retest, confirmation, cell-based, flow cytometry, S. cerevisiae, cherry picks (AID 2273);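 note: median GFP channel fluorescence over the whole cell population gate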; conditions: S. cerevisiae AGP1-GFP strain, 3 h, at 10 µM
[5] = modulators of CIT2-GFP expression in yeast, confirmation, S. cerevisiae, GFP fusion, cherry picks, mother/daughter gates (AID 2274); conditions: S. cerevisiae CIT2-GFP strain, flow cytometry, 3 h, at 10 µM, stronger effect = higher value
[6] = inhibitors of CD8+ T cell-vesicle binding, pilot screen, LFA-1/ICAM-1 modulator project, MLPCN validation set, flow cytometry (AID 2523;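 active = response below a set limit, under 55% cells CD8-positive and vesicle-bound, and CD8 cells' 90th-percentile brightness under 279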;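 for vesicle binding response: mean PE anti-B7-1 fluorescence of CD8+ cells relative to row control; 100% = QL9-loaded vesicles with DMSO vehicle in the same plate row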); conditions: 2C mouse CD8+ T cells, at 7 µM, stronger effect = lower value; double positive events: measured here: CD8+/vesicle+ event percentage
[7] = biological target: Integrin beta-1 (Homo sapiens) + Integrin alpha-4 (Homo sapiens) (UniProt P13612+P05556); test: inhibition of HUTS-21 binding to VLA-4, pilot screen, VLA-4 allosteric modulator project, U937 cells, HUTS-21 mAb, flow cytometry, validation set (AID 2674;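 active = inhibition above 50%, about 3 SD of the validation set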;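 note: antibody binding induced by the VLA-4 ligand LDV present at three times its Kd; 0% = LDV ligand with antibody and no compound and 100% = antibody without LDV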); conditions: HUTS-21 LIBS mAb binding, at 6.7 µM, stronger effect = higher value, binding induced by LDV ligand
[8] = superoxide lowering in aged yeast cells, pilot screen, validation compound set (AID 2706;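 active = superoxide response below 65% of plate, a cut near 3 SD across the whole screen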;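 note: yeast exposed to compound for one week at 30 degrees C before staining; 100% = mean of all compound wells on the same plate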); conditions: S. cerevisiae aging, superoxide DHE fluorescence; at 10 µM, stronger effect = lower value
[9] = biological target: Beta-adrenergic receptor kinase 1 (Homo sapiens) (UniProt P25098); test: GRK2 binders displacing RNA aptamer, biochemical, validation, human GRK2, bead flow cytometry (AID 488806;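 active = aptamer binding inhibition above 30%, about 3 SD of noise from non-fluorescent compounds; inactive = inhibition at or below 30%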); conditions: bead-bound GRK2, FAM-aptamer displacement, at 10 µM, stronger effect = higher value
[10] = biological target: Beta-2 adrenergic receptor (Homo sapiens) (UniProt P07550); test: beta2AR agonists driving receptor internalization, pilot screen, cell-based, FAP fluorogen, flow cytometry, validation set (AID 504459;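 active = percent response above 42, roughly 3 SD of non-fluorescent test compounds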;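 note: agonist-driven loss of surface beta2AR via internalization measured by FAP dye flow cytometry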); conditions: Am2.2-beta2AR cells, FAP surface receptor flow cytometry; at 10 µM; stronger effect = higher value
[11] = biological target: AP-2 complex subunit beta (Homo sapiens) (UniProt P63010); test: inhibitors of arrestin peptide binding to AP2, pilot screen, biochemical, validation set, GST-AP2 beads, flow cytometry (AID 504541;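 active = inhibition above 54%, about 3 SD of non-fluorescent compounds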;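 note: AP2 carries R879A mutation and is captured from E. coli lysate; bead-bound FITC arrestin peptide fluorescence measuring arrestin peptide binding to AP2; 0% = DMSO wells and 100% = excess unlabeled arrestin peptide control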); conditions: FITC arrestin peptide, at 10 µM, stronger effect = higher value, AP2 beta2 appendage fragment, R879A mutant
[12] = yeast V-ATPase proton transport modulators, S. cerevisiae, pHLuorin, HTS validation (AID 504600; in the data active = response above about 15%;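 note: plate controls were DMSO for no effect and reference compound for full effect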); conditions: S. cerevisiae pHLuorin cytosolic pH, at 10 µM, stronger effect = higher value
[13] = tested on: anti-desmoglein-3 scFv antibody binding to human DSG3; test: inhibitors of anti-DSG3 scFv binding to DSG3, pilot screen, biochemical, validation compound set, bead-based, flow cytometry (AID 588368;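 active = binding below the plate cutoff, the plate median minus 3 SD, with a reading above zero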;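 note: signal is the median channel fluorescence of bead-bound GFP antibody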); conditions: Protein G beads, DSG3-Fc, scFv-GFP binding, at 10 µM, stronger effect = lower value
[14] = inhibitors of fungal efflux pumps CDR1, CDR2, MDR1, pilot screen, validation compound set, multiplex, phenotypic (AID 588506;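 active = efflux inhibition above 0.42, the validation set average plus 4 SD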;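 note: Nile Red retained in cells so higher fluorescence means more efflux inhibition; 0 = negative control wells and 1 = enniatin B 25 µM full block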); conditions: S. cerevisiae pump-expressing triplex, Nile Red efflux flow cytometry; at 10 µM; stronger effect = higher value; the pumps come from Candida albicans
[15] = biological target: ATP-binding cassette sub-family B member 6 (Homo sapiens) (UniProt Q9NP58); test: ABCB6 transporter inhibitors, pilot screen, K562-ABCB6 cells, flow cytometry, validation set (AID 588550;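 active = inhibition above the screen-wide mean plus 3 SD, about 51%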;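 note: 0% = DMSO wells and 100% = benzethonium chloride 70 µM positive control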); conditions: K562-ABCB6 porphyrin accumulation, 1 h, at 10 µM, stronger effect = higher value
[16] = promoters of myeloid differentiation in arrested cells, primary screen, cell-based, GFP/MAC1 double positive, flow cytometry, validation set (AID 588685;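 active = differentiation response of at least 50%, scaled between solvent and reference control, from cells with both markers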;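 note: compound exposure lasts four days before antibody staining and flow analysis; 0% = DMSO wells and 100% = 5 µM fulvestrant positive control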); conditions: ER-HoxA9 marrow cells, stronger effect = higher value, normalized: vehicle 0, fulvestrant 100
[17] = measured here: mother cell gate

Integrin beta-1 (Homo sapiens) + Integrin alpha-4 (Homo sapiens), sequence (P05556 whole entry, looked up): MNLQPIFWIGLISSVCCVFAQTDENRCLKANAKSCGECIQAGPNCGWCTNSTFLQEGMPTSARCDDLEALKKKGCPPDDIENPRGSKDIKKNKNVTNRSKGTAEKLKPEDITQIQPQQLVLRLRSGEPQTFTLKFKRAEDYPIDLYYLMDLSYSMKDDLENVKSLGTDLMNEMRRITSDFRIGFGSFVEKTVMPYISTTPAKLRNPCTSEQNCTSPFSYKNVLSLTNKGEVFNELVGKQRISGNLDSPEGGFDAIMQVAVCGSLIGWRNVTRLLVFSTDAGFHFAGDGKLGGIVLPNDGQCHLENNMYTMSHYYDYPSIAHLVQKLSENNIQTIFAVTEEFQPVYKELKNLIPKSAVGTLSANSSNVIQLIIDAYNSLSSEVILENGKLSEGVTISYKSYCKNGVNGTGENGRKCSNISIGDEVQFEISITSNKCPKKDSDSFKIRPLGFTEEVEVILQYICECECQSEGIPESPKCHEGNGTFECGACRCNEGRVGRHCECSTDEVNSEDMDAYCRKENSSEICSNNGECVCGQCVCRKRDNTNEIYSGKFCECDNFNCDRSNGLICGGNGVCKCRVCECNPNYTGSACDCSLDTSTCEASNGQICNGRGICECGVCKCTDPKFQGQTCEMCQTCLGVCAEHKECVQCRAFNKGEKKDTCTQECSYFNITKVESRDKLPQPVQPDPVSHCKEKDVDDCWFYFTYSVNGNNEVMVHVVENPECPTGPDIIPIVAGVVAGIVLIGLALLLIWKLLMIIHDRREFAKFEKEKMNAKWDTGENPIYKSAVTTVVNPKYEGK
Integrin beta-1 (Homo sapiens) + Integrin alpha-4 (Homo sapiens), sequence (P13612 whole entry, looked up): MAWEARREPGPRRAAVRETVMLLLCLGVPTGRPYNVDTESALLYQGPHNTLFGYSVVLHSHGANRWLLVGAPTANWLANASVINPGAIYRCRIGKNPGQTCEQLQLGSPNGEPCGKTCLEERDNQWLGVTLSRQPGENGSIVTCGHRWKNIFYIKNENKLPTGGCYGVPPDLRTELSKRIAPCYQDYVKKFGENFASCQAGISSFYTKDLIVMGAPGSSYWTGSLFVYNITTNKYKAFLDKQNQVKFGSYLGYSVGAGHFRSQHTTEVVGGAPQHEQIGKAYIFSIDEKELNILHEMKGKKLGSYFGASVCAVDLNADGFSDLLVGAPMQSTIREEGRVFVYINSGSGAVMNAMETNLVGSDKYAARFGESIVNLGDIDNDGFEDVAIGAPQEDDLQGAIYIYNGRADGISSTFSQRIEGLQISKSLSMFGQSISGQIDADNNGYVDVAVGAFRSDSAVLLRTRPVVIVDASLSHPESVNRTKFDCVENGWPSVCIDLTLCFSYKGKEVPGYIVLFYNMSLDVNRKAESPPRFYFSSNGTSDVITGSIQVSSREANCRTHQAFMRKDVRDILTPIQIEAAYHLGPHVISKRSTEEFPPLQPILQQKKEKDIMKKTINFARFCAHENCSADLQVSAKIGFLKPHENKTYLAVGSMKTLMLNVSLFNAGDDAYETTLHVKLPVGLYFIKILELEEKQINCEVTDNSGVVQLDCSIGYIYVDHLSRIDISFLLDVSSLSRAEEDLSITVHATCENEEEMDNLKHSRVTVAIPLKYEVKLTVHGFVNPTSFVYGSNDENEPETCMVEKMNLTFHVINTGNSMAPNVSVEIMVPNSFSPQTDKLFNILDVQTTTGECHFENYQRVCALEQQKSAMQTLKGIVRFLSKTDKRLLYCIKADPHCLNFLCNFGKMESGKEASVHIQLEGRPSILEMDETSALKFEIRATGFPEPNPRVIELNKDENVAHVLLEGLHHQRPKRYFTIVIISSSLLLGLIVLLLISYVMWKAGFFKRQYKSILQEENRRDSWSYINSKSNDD
Beta-2 adrenergic receptor (Homo sapiens), sequence (P07550 whole entry, looked up): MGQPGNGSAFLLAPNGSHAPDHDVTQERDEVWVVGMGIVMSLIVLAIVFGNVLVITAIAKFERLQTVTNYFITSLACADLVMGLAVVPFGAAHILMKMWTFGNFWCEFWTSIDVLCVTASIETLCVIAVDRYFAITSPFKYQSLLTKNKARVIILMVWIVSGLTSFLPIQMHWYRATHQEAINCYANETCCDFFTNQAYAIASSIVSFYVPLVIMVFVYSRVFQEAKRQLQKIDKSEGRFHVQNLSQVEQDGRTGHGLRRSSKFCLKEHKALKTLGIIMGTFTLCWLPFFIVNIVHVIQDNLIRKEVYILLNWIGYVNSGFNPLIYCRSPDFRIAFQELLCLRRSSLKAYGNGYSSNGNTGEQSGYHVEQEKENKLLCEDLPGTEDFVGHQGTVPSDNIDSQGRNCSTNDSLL
Beta-adrenergic receptor kinase 1 (Homo sapiens), sequence (P25098 whole entry, looked up): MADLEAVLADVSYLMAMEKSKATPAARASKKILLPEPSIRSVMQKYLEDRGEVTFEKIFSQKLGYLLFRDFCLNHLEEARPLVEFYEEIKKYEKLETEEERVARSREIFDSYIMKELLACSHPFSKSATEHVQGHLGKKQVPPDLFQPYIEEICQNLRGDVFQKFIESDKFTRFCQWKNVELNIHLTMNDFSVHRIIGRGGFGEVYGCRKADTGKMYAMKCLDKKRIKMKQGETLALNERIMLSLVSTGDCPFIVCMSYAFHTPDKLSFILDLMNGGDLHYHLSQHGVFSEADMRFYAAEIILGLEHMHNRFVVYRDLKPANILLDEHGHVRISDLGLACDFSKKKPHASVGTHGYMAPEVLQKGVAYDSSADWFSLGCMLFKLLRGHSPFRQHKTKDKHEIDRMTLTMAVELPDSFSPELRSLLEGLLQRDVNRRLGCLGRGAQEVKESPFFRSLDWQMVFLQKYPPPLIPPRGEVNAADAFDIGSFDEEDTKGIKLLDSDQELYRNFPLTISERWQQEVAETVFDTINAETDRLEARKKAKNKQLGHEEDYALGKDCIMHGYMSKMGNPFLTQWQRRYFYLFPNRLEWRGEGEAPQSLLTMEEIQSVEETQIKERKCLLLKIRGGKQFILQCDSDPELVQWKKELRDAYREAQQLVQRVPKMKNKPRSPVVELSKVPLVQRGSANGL
ATP-binding cassette sub-family B member 6 (Homo sapiens), sequence (Q9NP58 whole entry, looked up): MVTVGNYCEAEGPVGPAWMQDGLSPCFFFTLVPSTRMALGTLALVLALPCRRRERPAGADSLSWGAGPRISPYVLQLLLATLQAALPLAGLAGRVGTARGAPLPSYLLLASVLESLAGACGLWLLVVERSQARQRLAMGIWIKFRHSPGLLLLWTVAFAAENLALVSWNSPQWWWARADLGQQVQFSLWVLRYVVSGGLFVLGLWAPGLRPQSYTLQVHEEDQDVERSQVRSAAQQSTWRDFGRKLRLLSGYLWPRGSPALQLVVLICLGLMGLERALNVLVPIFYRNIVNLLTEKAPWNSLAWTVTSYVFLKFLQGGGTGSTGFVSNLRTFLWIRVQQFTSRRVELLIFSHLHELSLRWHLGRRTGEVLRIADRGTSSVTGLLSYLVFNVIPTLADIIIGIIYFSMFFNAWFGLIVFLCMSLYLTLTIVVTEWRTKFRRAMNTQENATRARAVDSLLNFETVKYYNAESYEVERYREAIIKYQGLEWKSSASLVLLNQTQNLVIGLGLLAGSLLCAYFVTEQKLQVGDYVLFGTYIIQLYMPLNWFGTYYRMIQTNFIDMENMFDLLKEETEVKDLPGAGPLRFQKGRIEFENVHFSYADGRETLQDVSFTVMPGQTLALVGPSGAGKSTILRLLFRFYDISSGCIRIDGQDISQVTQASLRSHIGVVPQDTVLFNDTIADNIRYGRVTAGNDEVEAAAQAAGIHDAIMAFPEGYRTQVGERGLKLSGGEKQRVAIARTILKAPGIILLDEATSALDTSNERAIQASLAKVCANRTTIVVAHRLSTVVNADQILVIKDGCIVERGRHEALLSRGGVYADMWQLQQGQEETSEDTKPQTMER
AP-2 complex subunit beta (Homo sapiens), sequence (P63010 whole entry, looked up, the tested form may be a part, one chain of several): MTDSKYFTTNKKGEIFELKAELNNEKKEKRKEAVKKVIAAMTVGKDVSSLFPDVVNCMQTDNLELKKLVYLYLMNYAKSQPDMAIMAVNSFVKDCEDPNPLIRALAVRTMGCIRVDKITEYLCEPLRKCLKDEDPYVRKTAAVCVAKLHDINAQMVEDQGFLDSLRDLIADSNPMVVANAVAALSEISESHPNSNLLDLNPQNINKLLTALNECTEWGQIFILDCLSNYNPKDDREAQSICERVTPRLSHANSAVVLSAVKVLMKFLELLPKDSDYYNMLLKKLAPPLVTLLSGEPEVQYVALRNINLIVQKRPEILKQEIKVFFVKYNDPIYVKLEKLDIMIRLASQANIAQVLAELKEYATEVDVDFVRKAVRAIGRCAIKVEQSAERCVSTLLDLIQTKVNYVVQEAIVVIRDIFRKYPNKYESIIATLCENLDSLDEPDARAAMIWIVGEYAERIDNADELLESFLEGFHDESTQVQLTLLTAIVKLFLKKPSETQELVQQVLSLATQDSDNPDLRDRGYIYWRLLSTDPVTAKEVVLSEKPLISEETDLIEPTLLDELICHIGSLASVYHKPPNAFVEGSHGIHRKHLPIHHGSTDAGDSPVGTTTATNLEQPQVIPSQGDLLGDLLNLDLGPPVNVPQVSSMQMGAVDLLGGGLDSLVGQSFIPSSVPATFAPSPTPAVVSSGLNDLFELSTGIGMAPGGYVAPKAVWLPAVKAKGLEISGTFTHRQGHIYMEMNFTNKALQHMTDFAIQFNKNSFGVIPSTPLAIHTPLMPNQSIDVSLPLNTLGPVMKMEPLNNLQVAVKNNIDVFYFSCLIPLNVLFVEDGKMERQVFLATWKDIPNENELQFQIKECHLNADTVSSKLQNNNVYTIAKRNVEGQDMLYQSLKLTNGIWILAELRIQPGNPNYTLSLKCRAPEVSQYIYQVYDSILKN

Cc1ccc(NC(=O)c2ccc(Cl)c(N3C(=O)C=CC3=O)c2)cc1
69.8%: GFP response vs DMSO [1, 17]
active: GFP response relative to DMSO [2] 217%
inactive: GFP response vs DMSO [1] 86.1% | GFP response vs DMSO [3] 129% | GFP response, % of DMSO [4] 97.1% | GFP response, % of DMSO [5] 84.9%
186%: GFP response relative to DMSO ([2]; measured here: mother cell gate response)

COc1ccc(NC(=S)NCCc2c[nH]c3ccccc23)cc1
69.3%: double positive events [6]
inactive: vesicle binding response [6] 445% | inhibition [7] -1.97% | superoxide response (% of plate) [8] 111% | aptamer binding inhibition [9] 1% | response [10] -13.3% | inhibition [11] -10.2% | response [12] -1.54% | binding (% of control) [13] 108% | efflux inhibition (fraction of control) [14] 0 | inhibition [15] 8% | differentiation response [16] -6.96%

CC(OC(=O)c1cccs1)C(=O)Nc1nc(-c2ccccc2)cs1 (centres undefined)
inactive: GFP response vs DMSO [1] 98.7% | GFP response relative to DMSO [2] 94.2% | GFP response vs DMSO [3] 99.5% | GFP response, % of DMSO [4] 94.9% | GFP response, % of DMSO [5] 101%

O=C(NOC(=O)c1ccccc1)c1ccccc1
96.6%: GFP response, % of DMSO [5, 17]
inactive: GFP response vs DMSO [1] 108% | GFP response relative to DMSO [2] 118% | GFP response vs DMSO [3] 130% | GFP response, % of DMSO [4] 88.2% | GFP response, % of DMSO [5] 113%
103%: GFP response, % of DMSO ([5]; measured here: daughter cell gate)

COc1cccc(OC2OC3COC(C)(C)OC3C(O)C2NC(C)=O)c1 (centres undefined)
inactive: vesicle binding response [6] 203% | inhibition [7] 5.61% | superoxide response (% of plate) [8] 97.8% | aptamer binding inhibition [9] 2% | response [10] 2.82% | inhibition [11] 2.96% | response [12] 6.08% | binding (% of control) [13] 103% | efflux inhibition (fraction of control) [14] 0.1 | inhibition [15] 30% | differentiation response [16] -11.9%
63.6%: double positive events [6]

CC(C)(C)c1ccc(C(O)CCCN2CCC(C(O)(c3ccccc3)c3ccccc3)CC2)cc1 (centres undefined)
inactive: vesicle binding response [6] 199% | inhibition [7] 38.9% | aptamer binding inhibition [9] -1% | inhibition [11] 2.19% | binding (% of control) [13] 112% | inhibition [15] 10% | differentiation response [16] 0.92%
active: superoxide response (% of plate) [8] 54.7% | response [10] 74.7% | response [12] 16.5% | efflux inhibition (fraction of control) [14] 0.59
64.6%: double positive events [6]

CC(=O)Oc1ccc(C2OC(=O)c3ccccc3N2C(C)=O)cc1 (centres undefined)
inactive: vesicle binding response [6] 146% | inhibition [7] 19% | superoxide response (% of plate) [8] 98.4% | aptamer binding inhibition [9] 1% | response [10] 15.3% | inhibition [11] 0.53% | response [12] -2.98% | binding (% of control) [13] 98.1% | efflux inhibition (fraction of control) [14] 0.03 | inhibition [15] 8% | differentiation response [16] -4.57%
63.2%: double positive events [6]

CCn1cc(C(=O)O)c(=O)c2cc(F)c(N3CCNCC3)cc21
inactive: vesicle binding response [6] 276% | inhibition [7] 14.2% | superoxide response (% of plate) [8] 104% | aptamer binding inhibition [9] 2% | response [10] 29.6% | inhibition [11] 5.87% | response [12] 7.15% | binding (% of control) [13] 98% | efflux inhibition (fraction of control) [14] 0 | inhibition [15] 2% | differentiation response [16] 10.8%
70.1%: double positive events [6]
